Data taken from PubChem BioAssay (Tox21).
Inconclusive results are not listed. A call without a number means that no potency is given here. Calls of active or inactive are those of the source. Unless noted, the call rests on the fitted dose curve.

Biological target: Vitamin D3 receptor (Homo sapiens) (UniProt P11473)
Experiment: qHTS assay to identify small molecule agonists of the vitamin D receptor (VDR) signaling pathway (AID 743222)
Conditions: HEK293T VDR-UAS-bla, beta-lactamase FRET ratio, 16 h; series mostly up to 63.5 µM
How it was run: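 VDR-bla cells were plated 4 h at 37C/5% CO2, then exposed to compounds in DMSO for 16 h. After LiveBLAzer B/G FRET substrate addition and 2 h at room temperature, beta-lactamase reporter fluorescence was read.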

Vitamin D3 receptor (Homo sapiens), sequence (P11473 whole entry, looked up): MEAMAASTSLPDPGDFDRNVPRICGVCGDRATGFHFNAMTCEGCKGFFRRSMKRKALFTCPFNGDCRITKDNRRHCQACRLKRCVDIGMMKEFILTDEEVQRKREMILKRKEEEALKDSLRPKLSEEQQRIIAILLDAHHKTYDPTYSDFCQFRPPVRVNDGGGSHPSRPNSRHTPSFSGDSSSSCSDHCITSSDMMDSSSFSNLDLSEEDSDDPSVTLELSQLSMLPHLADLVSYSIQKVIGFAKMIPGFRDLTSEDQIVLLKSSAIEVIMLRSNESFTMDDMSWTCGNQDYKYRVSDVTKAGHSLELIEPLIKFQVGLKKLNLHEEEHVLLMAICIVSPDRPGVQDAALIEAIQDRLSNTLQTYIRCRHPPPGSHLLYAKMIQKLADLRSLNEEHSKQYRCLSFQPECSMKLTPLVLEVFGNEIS

| SMILES | outcome |
| --- | --- |
| CC(=O)c1c(C)c([N+](=O)[O-])c(C(C)(C)C)c([N+](=O)[O-])c1C | inactive |
| CC(C)NCC(O)c1cc(O)cc(O)c1 (centres undefined) | inactive |
| Cc1ncsc1CCO | inactive |
| Cc1cccc(C(C)(C)C)c1O | inactive |
| CCCCCCc1ccc(N)cc1 | inactive |
| CN(C)C/C=C(/c1ccc(Br)cc1)c1cccnc1 | inactive |
| CC(C)(C)c1ccc(S)cc1 | inactive |
| COc1ccc([C@@H]2Sc3ccccc3N(CCN(C)C)C(=O)[C@@H]2OC(C)=O)cc1 | inactive |
| CCCCCCCCCC=O | inactive |
| Oc1ccc(O)c2c(O)cccc12 | inactive |
| CCOC(=S)SSC(=S)OCC | inactive |
| C[C@@H](C1=C(CCN(C)C)Cc2ccccc21)c1ccccn1 | inactive |
| CC(C(=O)O)c1ccc(-c2ccccc2)c(F)c1 (centres undefined) | inactive |
| CCCCCCCCCCCCCCCBr | inactive |
| O=C1c2cccc(O)c2C(=O)c2c(O)cc(CO)cc21 | inactive |
| NCc1ccccc1 | inactive |
| C1=Cc2ccccc2C1 | inactive |
| CN(C)CC/C=C1\c2ccccc2COc2ccccc21 | inactive |
| CCN(CC)CCNC(C(=O)OCCC(C)C)c1ccccc1 (centres undefined) | inactive |
| CC(C)(C)C1CCCCC1O (centres undefined) | inactive |
| Cc1ccc(C(=O)C(C)CN2CCCCC2)cc1 (centres undefined) | inactive |
| c1ccc(OCc2ccc(CCCN3CCOCC3)cc2)cc1 | inactive |
| O=C(C(=O)c1ccc(Br)cc1)c1ccc(Br)cc1 | inactive |
| OCC1CC2CC1C1CCC(CO)C21 (centres undefined) | inactive |

Biological target: Vitamin D3 receptor (Homo sapiens) (UniProt P11473)
Experiment: qHTS assay to identify small molecule antagonists of the vitamin D receptor (VDR) signaling pathway (AID 743223; active means well fitted inhibition curve with a large enough effect in the signal ratio in the repeat runs, not every such curve was filed as active; the % refers to the signal ratio)
Conditions: VDR-UAS-bla HEK293T, beta-lactamase FRET ratio, 16 h; series mostly up to 61 µM
How it was run: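 After VDR-bla cells are plated and left 4 h at 37C, DMSO-dissolved compounds and 3 nM (final) calcitriol agonist are added. Incubation continues 16 h at 37C; FRET beta-lactamase substrate then develops 2 h at room temperature.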

| SMILES | Potency |
| --- | --- |
| CC(C)NCC(O)c1cc(O)cc(O)c1 (centres undefined) | inactive |
| Cc1cccc(C(C)(C)C)c1O | inactive |
| CCCCCCc1ccc(N)cc1 | inactive |
| CN(C)C/C=C(/c1ccc(Br)cc1)c1cccnc1 | inactive |
| CC(C)(C)c1ccc(S)cc1 | inactive |
| COc1ccc([C@@H]2Sc3ccccc3N(CCN(C)C)C(=O)[C@@H]2OC(C)=O)cc1 | inactive |
| CCCCCCCCCC=O | inactive |
| CCOC(=S)SSC(=S)OCC | inactive |
| C[C@@H](C1=C(CCN(C)C)Cc2ccccc21)c1ccccn1 | inactive |
| CC(C(=O)O)c1ccc(-c2ccccc2)c(F)c1 (centres undefined) | inactive |
| O=C1c2cccc(O)c2C(=O)c2c(O)cc(CO)cc21 | inactive |
| NCc1ccccc1 | inactive |
| C1=Cc2ccccc2C1 | inactive |
| CN(C)CC/C=C1\c2ccccc2COc2ccccc21 | inactive |
| CCN(CC)CCNC(C(=O)OCCC(C)C)c1ccccc1 (centres undefined) | inactive |
| CC(C)(C)C1CCCCC1O (centres undefined) | inactive |
| Cc1ccc(C(=O)C(C)CN2CCCCC2)cc1 (centres undefined) | inactive |
| c1ccc(OCc2ccc(CCCN3CCOCC3)cc2)cc1 | inactive |
| O=C(C(=O)c1ccc(Br)cc1)c1ccc(Br)cc1 | inactive |
| OCC1CC2CC1C1CCC(CO)C21 (centres undefined) | inactive |
